Inconclusive results are not listed. More than one record can exist for a structure, and the calls need not agree. Calls of active or inactive are those of the source. Unless noted, calls follow the shape of the full dose curve.

Experiment [1] in a line: Nuclear factor erythroid 2-related factor 2/antioxidant responsive element (Nrf2/ARE) small molecule agonists: qHTS cell viability counter screen in human keratinocytes (AID 1919968; active = well fitted curve in the direction sought with a large enough effect in the repeat runs; an effect the other way counts as inactive or inconclusive; also: nearly all actives have a fitted effect of over 55% in size; also: potency is read from the fitted curve at half-maximal effect). A digest of the protocol: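 KeratinoSens HaCaT cells, 1,500/well, preincubated 5 h, then exposed to compounds in DMSO for 23 h at 37 C/5% CO2. Viability read as CellTiter-Fluor fluorescence after 1 h, in the same wells as the ARE-luciferase read.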

The nature of experiment [2]: Nuclear factor erythroid 2-related factor 2/antioxidant responsive element (Nrf2/ARE) small molecule agonists: luciferase reporter gene qHTS assay in human keratinocytes (AID 1919969). Also: nearly all actives have a fitted effect of over 35% in size. Also: potency is read from the fitted curve at half-maximal effect.
Experiment [3] deals with Gonadotropin-releasing hormone receptor (Homo sapiens) (UniProt P30968). The experiment can be described thus: Human gonadotropin-releasing hormone receptor (GnRHR) small molecule agonists, calcium flux assay in GnRHR-HEK293 cells (AID 1920063). Also: nearly all actives have a fitted effect of over 35% in size. A digest of the protocol:
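HEK293 cells stably expressing human GnRHR were dye-loaded for 1 h at 37 C. Compound was added in agonist mode and fluorescence (Ex/Em 480/540) recorded kinetically for 3 min. Fifteen concentrations, triplicates.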
In general terms: Calcium assays in cells follow changes in intracellular calcium, usually with a dye or a luminescent sensor.

Experiment [4] has as its target KiSS-1 receptor (Homo sapiens) (UniProt Q969F8). The experiment is described as follows: Human kisspeptin (KISS1R) small molecule agonists, calcium flux assay in KISS1R-HEK293 cells (AID 1920064; active = well fitted curve in the direction sought with a large enough effect in the repeat runs; an effect the other way counts as inactive or inconclusive). A digest of the protocol:
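HEK293 cells stably expressing human KISS1R were loaded with calcium dye for 1 h at 37 C, then given compound; fluorescence (Ex/Em 480/540) was read kinetically for 3 min. Fifteen concentrations, triplicate.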

Experiment [5] in a line: G protein-coupled receptor (GPCR) small molecule agonists, calcium flux assay: HEK293 wild type cell line counter screen (AID 1920065). A digest of the protocol:
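Wild-type HEK293 cells plated 18 h, loaded with calcium dye 1 h at 37 C, then compounds added in agonist mode (ATP as positive control). Kinetic fluorescence Ex/Em 480/540 recorded 3 min at 1 sec intervals; 15 concentrations, triplicate.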

Experiment [6] can be described thus: p53 small molecule agonists, cell-based qHTS assay with human liver microsomes: qHTS cell viability counter screen (AID 1963579). Also: nearly all actives have a fitted effect of over 45% in size. The gist of the method:
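p53RE-bla cells (4,000/well) were pre-incubated 5 h at 37 C, then given compounds in DMSO plus human liver microsomes (0.5 mg/mL final) and NADPH (0.5 mg/mL final) for 16 h at 37 C. Viability was read by CellTiter-Glo luminescence.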
On the technique in general: Quantitative high-throughput screening tests each substance at several concentrations.

Experiment [7] is described as follows: p53 small molecule agonists, cell-based qHTS assay with rat liver microsomes: qHTS cell viability counter screen (AID 1963580). Also: nearly all actives have a fitted effect of over 45% in size. The gist of the method: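 p53RE-bla HCT-116 cells were exposed 16 h at 37 C to compounds with rat liver microsomes (0.5 mg/mL) and NADPH (0.5 mg/mL). Viability was measured in the same wells as ATP content by CellTiter-Glo luminescence.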

Experiment [8] can be described thus: p53 small molecule agonists, cell-based qHTS assay: qHTS cell viability counter screen (AID 1963581). Also: nearly all actives have a fitted effect of over 45% in size. The gist of the method: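 p53RE-bla HCT-116 cells, compounds added 5 h after plating and incubated 16 h at 37 C. Cytotoxicity measured in the same wells as intracellular ATP by CellTiter-Glo luminescence after 30 min at room temperature.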
Experiment [9] in a line: p53 small molecule agonists, cell-based qHTS assay (AID 1963582; active = well fitted activation curve with a large enough effect in the signal ratio in the repeat runs, not every such curve was filed as active; the % refers to the signal ratio). The gist of the method: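 p53RE-bla reporter cells, compounds added in DMSO after 5 h plating, incubated 16 h at 37 C. Beta-lactamase read via 2 h room-temperature LiveBLAzer B/G FRET substrate, fluorescence intensity.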
The target of experiment [10] is 5-hydroxytryptamine receptor 2A (Homo sapiens) (UniProt P28223). The experiment is described as follows: 5-hydroxytryptamine receptor 2A (HTR2A) small molecule antagonists, cell-based qHTS assay (AID 1963586). Also: nearly all actives have a fitted effect of over 45% in size. A digest of the protocol:
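Antagonist-mode intracellular calcium assay: DOI (4 nM) added after 5 min compound pre-incubation at room temperature to dye-loaded HTR2A-CHO cells. Fluorescence followed for 3 min, sampled every second.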

The target is the same in experiment [11]. The experiment can be described thus: 5-hydroxytryptamine receptor 2A (HTR2A) small molecule agonists, cell-based qHTS assay (AID 1963587). Also: nearly all actives have a fitted effect of over 30% in size. The gist of the method:
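CHO cells stably expressing human HTR2A, plated 18 h, loaded with calcium dye 1 h at 37 C. Agonist mode: compounds added and intracellular calcium fluorescence recorded kinetically for 2 min at 1 sec intervals.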

For experiment [12], the target named is Muscarinic acetylcholine receptor M1 (Homo sapiens) (UniProt P11229). The experiment can be described thus: Cholinergic receptor muscarinic 1 (CHRM1) small molecule antagonists, cell-based qHTS assay (AID 1963588). Also: nearly all actives have a fitted effect of over 40% in size. A digest of the protocol:
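CHRM1-CHO calcium-flux assay, antagonist mode. Cells were seeded 18 h, dye-loaded 1 h at 37 C and given compound for 5 min at RT, then acetylcholine was added at 50nM. FDSS fluorescence was read 3 min; 15 concentrations, three runs.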

Experiment [13] shares this target. The experiment can be described thus: Cholinergic receptor muscarinic 1 (CHRM1) small molecule agonists, cell-based qHTS assay (AID 1963589). Also: nearly all actives have a fitted effect of over 35% in size. A digest of the protocol:
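CHO cells stably expressing human CHRM1 were loaded with calcium dye for 1 h at 37 C, then compound was added in agonist mode. Intracellular calcium fluorescence was followed kinetically at 1 s intervals. Fifteen concentrations were tested in three independent runs.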

A short description of experiment [14]: cAMP Responsive Elements (CRE) small molecule agonists, cell-based qHTS assay (AID 1963590). A digest of the protocol: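 CRE-bla HEK 293T cells, 2,000/well in DMEM with 10% dialyzed FBS and 25 mM HEPES, pre-incubated 18 h at 37 C, then exposed to compound 3 h at 37 C. Beta-lactamase reporter read with LiveBLAzer B/G FRET substrate after 2 h at room temperature.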

Experiment [15] is described as follows: cAMP Responsive Elements (CRE) small molecule antagonists, cell-based qHTS assay (AID 1963591; active = well fitted inhibition curve with a large enough effect in the signal ratio in the repeat runs, not every such curve was filed as active; the % refers to the signal ratio). A digest of the protocol: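 CRE-bla HEK293T cells plated 18 h, then given compound plus NKH477 at 0.25 uM final for 3 h at 37C. Beta-lactamase reporter read with LiveBLAzer B/G FRET substrate after 2 h at room temperature.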
Experiment [16] concerns the target Beta-2 adrenergic receptor (Homo sapiens) (UniProt P07550). The experiment is described as follows: Adrenergic beta2 receptor (ADRB2) small molecule antagonists, cell-based qHTS assay (AID 1963592). Also: series mostly up to about 92 µM; nearly all actives have a fitted effect of over 50% in size. The gist of the method: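 Cells (CHO, stable ADRB2 overexpression) incubated 18-20hr at 37C; compounds added from DMSO; agonist mix (1nM isoproterenol, 100uM IBMX, 25uM Ro-20-1724) added; 0.5hr RT; d2-cAMP and anti-cAMP-cryptate added; 1hr RT; 665/615 nm read.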

Experiment [17] has the same target. The experiment is described as follows: Adrenergic beta2 receptor (ADRB2) small molecule agonists, cell-based qHTS assay (AID 1963593).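 Also: CHO cells stably overexpressing human ADRB2.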 The gist of the method:
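CHO cells stably over-expressing ADRB2 were plated overnight at 37C, then dosed with compounds plus a stimulation mix containing 100uM IBMX and 25uM Ro-20-1724 for 0.5hr at room temperature. cAMP was measured by HTRF competition, 1hr.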

Experiment [18] concerns the target D(2) dopamine receptor (Homo sapiens) (UniProt P14416). The experiment can be described thus: Dopamine D2 receptor (DRD2) small molecule agonists, cell-based qHTS assay (AID 1963594). Also: nearly all actives have a fitted effect of over 35% in size. A digest of the protocol:
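HEK293 cells stably expressing human DRD2, pre-treated with PDE inhibitor Ro20-1724 (0.1 mM final) and compound 10 min at room temperature, then stimulated with NKH477 (200nM […]) for 30 min. cAMP read by HTRF (665/620 nm).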

For experiment [19] the target is unchanged. The experiment is described as follows: Dopamine D2 receptor (DRD2) small molecule antagonists, cell-based qHTS assay (AID 1963595; active = well fitted inhibition curve with a large enough effect in the signal ratio in the repeat runs, with a control signal flat; the % refers to the signal ratio). The gist of the method:
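HEK293 cells stably expressing DRD2, preincubated with 0.1 mM Ro20-1724 and compounds 10 min, were stimulated with 200 nM NKH477 plus 12 nM quinpirole for 30 min at room temperature; cAMP measured by HTRF (665/620 nm).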

A short description of experiment [20]: p53 small molecule agonists, cell-based qHTS assay with human liver microsomes (AID 1963577). The gist of the method:
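p53RE-bla reporter cells were pre-incubated 5 h at 37 C, then treated with compounds plus human liver microsomes (0.5 mg/mL final) and NADPH (0.5 mg/mL final) for 16 h at 37 C. Beta-lactamase activity was read by LiveBLAzer fluorescence after 2 h at room temperature.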
% is scaled to controls: 0 for no effect and ±100 for the full control effect.

Chain of Gonadotropin-releasing hormone receptor (Homo sapiens) (P30968 whole entry, looked up): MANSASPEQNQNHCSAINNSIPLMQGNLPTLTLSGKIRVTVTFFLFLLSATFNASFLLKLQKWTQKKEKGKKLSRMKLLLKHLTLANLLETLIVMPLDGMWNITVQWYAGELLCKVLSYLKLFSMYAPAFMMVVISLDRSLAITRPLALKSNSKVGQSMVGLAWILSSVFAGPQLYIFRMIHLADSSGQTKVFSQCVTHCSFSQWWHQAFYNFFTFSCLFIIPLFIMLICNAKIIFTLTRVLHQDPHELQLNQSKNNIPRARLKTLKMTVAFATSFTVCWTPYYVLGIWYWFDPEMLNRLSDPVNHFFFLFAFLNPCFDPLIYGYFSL
Chain of D(2) dopamine receptor (Homo sapiens) (P14416 whole entry, looked up): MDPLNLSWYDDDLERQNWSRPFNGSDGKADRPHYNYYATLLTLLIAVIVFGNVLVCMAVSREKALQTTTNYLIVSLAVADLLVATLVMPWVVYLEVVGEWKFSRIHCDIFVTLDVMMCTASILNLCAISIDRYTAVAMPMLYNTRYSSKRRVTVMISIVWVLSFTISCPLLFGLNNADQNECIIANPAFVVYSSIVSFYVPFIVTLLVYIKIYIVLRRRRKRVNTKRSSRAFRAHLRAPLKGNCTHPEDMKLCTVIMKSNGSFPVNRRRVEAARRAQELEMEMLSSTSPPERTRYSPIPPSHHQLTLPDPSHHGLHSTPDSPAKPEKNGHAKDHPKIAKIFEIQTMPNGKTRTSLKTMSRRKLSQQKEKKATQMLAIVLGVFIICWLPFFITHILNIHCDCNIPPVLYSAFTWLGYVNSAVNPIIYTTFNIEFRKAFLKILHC
Chain of KiSS-1 receptor (Homo sapiens) (Q969F8 whole entry, looked up): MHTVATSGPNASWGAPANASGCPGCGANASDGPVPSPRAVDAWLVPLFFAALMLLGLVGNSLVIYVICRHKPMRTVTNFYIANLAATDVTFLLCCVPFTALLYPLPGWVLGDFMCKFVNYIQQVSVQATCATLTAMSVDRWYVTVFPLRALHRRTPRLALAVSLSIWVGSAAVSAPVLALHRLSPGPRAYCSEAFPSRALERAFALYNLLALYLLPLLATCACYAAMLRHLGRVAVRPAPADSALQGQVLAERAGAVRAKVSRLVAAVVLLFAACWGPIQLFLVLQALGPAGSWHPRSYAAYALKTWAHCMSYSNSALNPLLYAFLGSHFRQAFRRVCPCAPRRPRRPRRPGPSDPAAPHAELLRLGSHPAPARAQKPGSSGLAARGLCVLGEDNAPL
Chain of 5-hydroxytryptamine receptor 2A (Homo sapiens) (P28223 whole entry, looked up): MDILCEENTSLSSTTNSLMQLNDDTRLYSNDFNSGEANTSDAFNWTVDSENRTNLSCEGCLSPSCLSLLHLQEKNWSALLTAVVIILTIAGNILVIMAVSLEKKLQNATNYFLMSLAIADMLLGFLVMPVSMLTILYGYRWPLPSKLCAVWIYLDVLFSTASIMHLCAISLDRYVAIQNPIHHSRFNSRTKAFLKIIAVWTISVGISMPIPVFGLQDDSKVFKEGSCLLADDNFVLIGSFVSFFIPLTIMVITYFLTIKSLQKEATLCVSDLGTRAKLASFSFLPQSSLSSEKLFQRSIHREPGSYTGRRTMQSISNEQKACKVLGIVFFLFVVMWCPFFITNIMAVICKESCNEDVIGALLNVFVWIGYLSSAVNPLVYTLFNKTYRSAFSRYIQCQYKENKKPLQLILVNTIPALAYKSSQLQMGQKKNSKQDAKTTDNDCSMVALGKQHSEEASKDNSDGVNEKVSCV
Chain of Beta-2 adrenergic receptor (Homo sapiens) (P07550 whole entry, looked up): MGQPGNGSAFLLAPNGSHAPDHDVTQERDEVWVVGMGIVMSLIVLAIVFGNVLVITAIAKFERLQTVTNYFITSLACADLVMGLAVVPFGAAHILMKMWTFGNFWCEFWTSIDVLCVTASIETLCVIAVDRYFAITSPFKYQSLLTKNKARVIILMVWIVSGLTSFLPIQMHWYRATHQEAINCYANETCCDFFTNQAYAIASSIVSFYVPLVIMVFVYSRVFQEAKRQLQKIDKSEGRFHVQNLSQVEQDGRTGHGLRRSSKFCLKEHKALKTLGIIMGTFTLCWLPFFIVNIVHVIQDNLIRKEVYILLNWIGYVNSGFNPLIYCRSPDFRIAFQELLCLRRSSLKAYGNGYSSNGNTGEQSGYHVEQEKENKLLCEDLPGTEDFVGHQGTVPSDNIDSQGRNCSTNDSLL
Chain of Muscarinic acetylcholine receptor M1 (Homo sapiens) (P11229 whole entry, looked up): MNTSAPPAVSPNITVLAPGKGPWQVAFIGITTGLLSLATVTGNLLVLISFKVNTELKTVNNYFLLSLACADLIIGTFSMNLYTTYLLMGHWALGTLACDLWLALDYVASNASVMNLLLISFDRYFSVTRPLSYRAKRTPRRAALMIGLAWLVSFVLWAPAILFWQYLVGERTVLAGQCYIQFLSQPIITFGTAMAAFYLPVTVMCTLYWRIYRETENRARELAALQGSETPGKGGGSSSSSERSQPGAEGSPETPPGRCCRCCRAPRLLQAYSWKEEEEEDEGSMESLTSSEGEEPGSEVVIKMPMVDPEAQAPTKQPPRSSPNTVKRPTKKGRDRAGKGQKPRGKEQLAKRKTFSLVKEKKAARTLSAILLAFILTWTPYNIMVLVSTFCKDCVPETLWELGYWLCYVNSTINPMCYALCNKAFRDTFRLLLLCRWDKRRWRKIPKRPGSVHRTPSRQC

For the molecule `CNC(=O)O/N=C(\SC)C(=O)N(C)C`, the Potency entry in [1], in experiment [2], in [3], in experiment [4], in [5] and in experiment [6] was “inactive” in each case. For the same molecule, the Potency entry in experiment [7], in [8], in experiment [9], in experiment [10], in experiment [11] and in experiment [12] was “inactive” in each case. For the same molecule, the Potency entry in experiment [13], in experiment [14], in experiment [15], in experiment [16], in [17] and in experiment [18] was “inactive” each time. Further, the Potency entry in experiment [19] was “inactive”.
For `Nc1ncc([N+](=O)[O-])s1`, the Potency entry in experiment [1], in [2], in [3], in [4], in [5] and in experiment [6] was “inactive” throughout. Further, the Potency entry in experiment [7], in [8], in experiment [9], in [10], in [11] and in experiment [12] was “inactive” in each case. Also, the Potency result in experiment [13], in experiment [15], in experiment [16], in experiment [17], in [18] and in experiment [19] was “inactive” throughout.
`O=C(O)C(F)(F)C(F)(F)C(F)(F)C(F)(F)C(F)(F)C(F)(F)F`: the Potency result in experiment [1], in experiment [2], in [3], in experiment [4], in experiment [5] and in experiment [6] was “inactive” in each case. The Potency entry in experiment [7], in experiment [8], in experiment [9], in experiment [10], in experiment [11] and in experiment [12] was “inactive” in each case. Besides, the Potency result in experiment [13], in experiment [14], in experiment [15], in experiment [16], in experiment [17] and in [18] was “inactive” in each case.
With `O=NN1CCCC1`, in experiment [1], the Potency was 14.3 µM (active) and inactive. In addition, the Potency result in experiment [2], in [3], in [4], in experiment [5], in [6] and in experiment [7] was “inactive” throughout. For the same molecule, the Potency result in [8], in experiment [9], in experiment [10], in experiment [11], in experiment [12] and in experiment [13] was “inactive” throughout. In addition, the Potency entry in [14], in experiment [16], in experiment [17], in [18] and in experiment [19] was “inactive” each time.
`C[C@]12CCC(=O)C=C1CC[C@@H]1[C@@H]2CC[C@@]2(C)[C@H]1CC[C@]2(C)O`: the Potency entry in [1], in experiment [2], in [3], in experiment [4], in experiment [5] and in experiment [20] was “inactive” each time. The Potency entry in [7], in experiment [9], in experiment [14], in experiment [16], in experiment [17] and in [18] was “inactive” in each case. The Potency result in experiment [19] was “inactive”.
`C[C@]12CC[C@H]3[C@@H](CC[C@@]45O[C@@H]4C(O)=C(C#N)C[C@]35C)[C@@H]1CC[C@@H]2O`: the Potency entry in experiment [1], in experiment [3], in [4], in [5], in experiment [6] and in [7] was “inactive” throughout. Also, the Potency result in [8], in experiment [10], in experiment [11], in [12], in [13] and in experiment [16] was “inactive” in each case. In addition, the Potency result in [17], in [18] and in [19] was “inactive” in each case. Besides, the Potency in experiment [2] is 68.6 µM (active) and inactive.
Take `ClC(Cl)(Cl)Br`: the Potency entry in [1], in experiment [2], in experiment [3], in experiment [4], in [5] and in experiment [6] was “inactive” in each case. In addition, the Potency entry in experiment [7], in experiment [8], in experiment [9], in experiment [10], in [11] and in experiment [12] was “inactive” in each case. Further, the Potency entry in experiment [13], in experiment [14], in experiment [16], in [18] and in experiment [19] was “inactive” throughout. For the same molecule, in experiment [15], the activity change, negative = inhibition is 0.761% [at 18.9 µM] (inactive).
In the case of `C=C(C)C(=O)OCC1CO1` (centres undefined), the Potency entry in experiment [1], in experiment [2], in [3], in experiment [4], in experiment [5] and in experiment [6] was “inactive” each time. In addition, the Potency result in [7], in experiment [8], in experiment [9], in experiment [10], in [11] and in experiment [12] was “inactive” in each case. For the same molecule, the Potency result in [13], in [14], in [15], in experiment [16], in experiment [17] and in experiment [18] was “inactive” in each case. In [19], the Potency result was “inactive”.
